This note sets out measurements from PubChem BioAssay (EPA / NIEHS).

A word on the AC50: it is the concentration at which the activity in the assay is half-maximal.

Assay [1] is described as follows: ATG_GRE_CIS: Attagene CIS-FACTORIAL HepG2 Assay for human Glucocorticoid Response Elements (GRE) (AID 2282947). Particulars: HepG2 GRE cis-reporter, Attagene multiplex mRNA; actives raise or lower the signal. Summed up: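 Assay uses human hepatoma HepG2 cells transfected with cis-promoter reporter units, exposed 24 h. mRNA from reporters detected by RT-PCR plus capillary electrophoresis; DMSO serves as negative control and baseline.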

The nature of assay [2]: ATG_M_32_CIS: Attagene CIS-FACTORIAL HepG2 Assay for M32 Transcription Factor (Internal Marker) (AID 2282949).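 Note: background control marker of the multiplexed CIS panel rather than a real target.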 Particulars: HepG2 Attagene cis-factorial M32 reporter, mRNA; actives raise or lower the signal. In short, it runs like this:
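Following 24 h chemical exposure of HepG2 cells transiently expressing cis-promoter reporter constructs, reporter transcript levels were determined by RT-PCR with fluorescent labelling and capillary electrophoresis, then fitted bidirectionally against DMSO.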

In assay [3] the target is Hypoxia-inducible factor 1-alpha (Homo sapiens) (UniProt Q16665). As to the kind of experiment: ATG_HIF1a_CIS: Attagene CIS-FACTORIAL HepG2 Assay for human Hypoxia Inducible Factor 1 (HIF1A) (AID 2282951). The settings on record: HepG2 Attagene cis-factorial HIF1a reporter transcription; actives raise or lower the signal. Summed up: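 HepG2, transient cis-reporter library, 24 h dosing. RNA → RT (oligo dT) → PCR → 6-FAM primer extension → HpaI → CE. Bidirectional curve fit vs DMSO.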

Assay [4] addresses Hepatocyte nuclear factor 6 (Homo sapiens) (UniProt Q9UBC0). As to the kind of experiment: ATG_HNF6_CIS: Attagene CIS-FACTORIAL HepG2 Assay for human Hepatocyte Nuclear Factor 6 (HNF6) (AID 2282952). The settings on record: HepG2 Attagene cis-factorial HNF6 reporter transcription; actives raise or lower the signal. Summed up:
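Reporter mRNA induction or loss in HepG2 after 24 h exposure; transient cis-MRTU transfection; fragments quantified by capillary electrophoresis; bidirectional analysis, DMSO as negative control.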

Assay [5] is described as follows: ATG_MRE_CIS: Attagene CIS-FACTORIAL HepG2 Assay for human Metal Responsive Element (MRE) (AID 2282954). The settings on record: HepG2 MRE cis-reporter transcription, Attagene multiplex; actives raise or lower the signal. In short, it runs like this:
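After a 24 h chemical exposure, transiently transfected HepG2 cells yield RNA whose reporter sequences are amplified, FAM-labelled and sized by capillary electrophoresis. Curves are fitted bidirectionally relative to DMSO.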

A short description of assay [6]: ATG_PBREM_CIS: Attagene CIS-FACTORIAL HepG2 Assay for human Phenobarbital-responsive Enhancer Module (PBREM) (AID 2282955). Particulars: HepG2 PBREM cis-reporter, Attagene multiplexed transcription; actives raise or lower the signal. Summed up:
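HepG2, transient MRTU transfection, 24 h dosing; RNA → oligo(dT) RT → PCR → 6-FAM extension → HpaI → CE. Bidirectional fit vs DMSO.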

Assay [7] deals with Paired box protein Pax-6 (Homo sapiens) (UniProt P26367). In words: ATG_Pax6_CIS: Attagene CIS-FACTORIAL HepG2 Assay for human Paired Box 6 (PAX6) (AID 2282956). The settings on record: HepG2 CIS-FACTORIAL PAX6 reporter transcription, RNA readout; actives raise or lower the signal. In short, it runs like this:
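After twenty-four hours of chemical exposure, transfected HepG2 cells are harvested for RNA. Cis-promoter reporter transcripts are amplified, fluorescently labelled and sized by capillary electrophoresis, with gain and loss of signal scored against DMSO.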

Assay [8] is described as follows: ATG_M_06_CIS: Attagene CIS-FACTORIAL HepG2 Assay for M06 Transcription Factor (Internal Marker) (AID 2282950). Particulars: HepG2 Attagene CIS-FACTORIAL M06 internal marker reporter; actives raise or lower the signal. In short, it runs like this:
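Read-out is fluorescence of labelled reporter cDNA fragments resolved by capillary electrophoresis after RT-PCR. Cells: HepG2 carrying transfected cis-promoter reporter units, treated 24 h. Gain or loss of signal fitted relative to DMSO.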

Assay [9] addresses Heat shock factor protein 1 (Homo sapiens) (UniProt Q00613). In words: ATG_HSE_CIS: Attagene CIS-FACTORIAL HepG2 Assay for human Heat Shock Transcription Factor 1 (HSE) (AID 2282953). The settings on record: HepG2 HSE cis-reporter, Attagene RNA transcription; actives raise or lower the signal. Summed up:
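HepG2, transient MRTU transfection, cis-promoter reporters (endogenous TF activity). 24 h compound. RNA → oligo(dT) RT → PCR → 6-FAM primer extension → HpaI cut → CE. Bidirectional fit vs DMSO.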

Assay [10] in a line: ATG_ISRE_CIS: Attagene CIS-FACTORIAL HepG2 Assay for human Interferon Regulatory Factor 1 (IRF1) binding to an Interferon-Stimulated Response Element (ISRE) (AID 2282948). The settings on record: HepG2 ISRE cis-reporter (Attagene), mRNA transcription readout; actives raise or lower the signal. In short, it runs like this: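 Quantitation relies on labelled RT-PCR fragments separated by capillary electrophoresis. Human HepG2 cells bearing cis-promoter reporter constructs were treated 24 h; DMSO served as baseline for bidirectional fitting.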

Activity calls are given as the source filed them. Rule for the calls: active = hit-call score of the fitted dose curve at least 0.9, where 1 is the maximum; inactive = score below 0.9.

Sequence of Hypoxia-inducible factor 1-alpha (Homo sapiens) (Q16665 whole entry, looked up): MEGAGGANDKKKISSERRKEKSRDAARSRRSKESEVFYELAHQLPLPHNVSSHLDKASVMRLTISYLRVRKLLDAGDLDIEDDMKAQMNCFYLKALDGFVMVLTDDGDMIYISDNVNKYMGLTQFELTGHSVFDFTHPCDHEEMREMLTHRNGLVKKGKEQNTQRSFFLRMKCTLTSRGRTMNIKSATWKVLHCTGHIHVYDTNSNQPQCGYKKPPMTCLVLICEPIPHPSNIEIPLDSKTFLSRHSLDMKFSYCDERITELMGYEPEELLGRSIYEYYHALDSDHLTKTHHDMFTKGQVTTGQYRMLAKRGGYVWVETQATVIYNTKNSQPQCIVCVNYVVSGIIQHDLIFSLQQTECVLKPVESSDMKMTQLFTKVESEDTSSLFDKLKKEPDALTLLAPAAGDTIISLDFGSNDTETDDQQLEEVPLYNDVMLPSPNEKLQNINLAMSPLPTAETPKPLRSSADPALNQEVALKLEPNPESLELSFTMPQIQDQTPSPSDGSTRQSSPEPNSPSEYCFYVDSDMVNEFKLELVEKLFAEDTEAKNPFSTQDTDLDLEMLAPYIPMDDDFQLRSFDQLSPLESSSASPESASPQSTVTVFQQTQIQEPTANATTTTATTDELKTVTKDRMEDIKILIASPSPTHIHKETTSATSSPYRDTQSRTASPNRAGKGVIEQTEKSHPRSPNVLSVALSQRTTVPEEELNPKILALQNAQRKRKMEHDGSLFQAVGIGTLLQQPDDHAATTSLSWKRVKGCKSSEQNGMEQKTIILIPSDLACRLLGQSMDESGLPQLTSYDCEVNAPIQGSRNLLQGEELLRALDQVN
Sequence of Paired box protein Pax-6 (Homo sapiens) (P26367 whole entry, looked up): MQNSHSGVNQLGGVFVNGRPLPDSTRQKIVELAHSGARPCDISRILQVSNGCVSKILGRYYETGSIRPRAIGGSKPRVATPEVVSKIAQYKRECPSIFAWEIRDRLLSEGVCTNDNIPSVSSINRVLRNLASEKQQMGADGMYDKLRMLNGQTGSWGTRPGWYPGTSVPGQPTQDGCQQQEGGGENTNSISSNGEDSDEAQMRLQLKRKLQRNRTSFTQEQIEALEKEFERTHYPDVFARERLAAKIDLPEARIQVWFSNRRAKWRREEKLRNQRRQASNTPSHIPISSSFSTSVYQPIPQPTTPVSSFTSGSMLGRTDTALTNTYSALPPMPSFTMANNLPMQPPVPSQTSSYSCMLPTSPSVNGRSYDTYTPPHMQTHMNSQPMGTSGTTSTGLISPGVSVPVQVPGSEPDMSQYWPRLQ
Sequence of Hepatocyte nuclear factor 6 (Homo sapiens) (Q9UBC0 whole entry, looked up, the tested form may be a part): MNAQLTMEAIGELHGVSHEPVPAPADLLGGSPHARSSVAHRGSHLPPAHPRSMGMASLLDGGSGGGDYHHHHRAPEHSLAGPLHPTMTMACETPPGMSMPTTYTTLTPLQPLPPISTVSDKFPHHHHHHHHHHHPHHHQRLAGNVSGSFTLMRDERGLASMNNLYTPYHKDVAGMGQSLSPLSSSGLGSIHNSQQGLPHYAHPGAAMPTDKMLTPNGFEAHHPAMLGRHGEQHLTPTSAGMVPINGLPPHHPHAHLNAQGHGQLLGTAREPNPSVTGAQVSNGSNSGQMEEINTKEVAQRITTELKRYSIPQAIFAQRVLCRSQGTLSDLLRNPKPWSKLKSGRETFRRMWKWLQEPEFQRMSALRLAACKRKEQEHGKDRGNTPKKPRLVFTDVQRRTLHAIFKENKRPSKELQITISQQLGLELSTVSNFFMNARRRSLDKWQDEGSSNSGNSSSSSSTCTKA
Sequence of Heat shock factor protein 1 (Homo sapiens) (Q00613 whole entry, looked up): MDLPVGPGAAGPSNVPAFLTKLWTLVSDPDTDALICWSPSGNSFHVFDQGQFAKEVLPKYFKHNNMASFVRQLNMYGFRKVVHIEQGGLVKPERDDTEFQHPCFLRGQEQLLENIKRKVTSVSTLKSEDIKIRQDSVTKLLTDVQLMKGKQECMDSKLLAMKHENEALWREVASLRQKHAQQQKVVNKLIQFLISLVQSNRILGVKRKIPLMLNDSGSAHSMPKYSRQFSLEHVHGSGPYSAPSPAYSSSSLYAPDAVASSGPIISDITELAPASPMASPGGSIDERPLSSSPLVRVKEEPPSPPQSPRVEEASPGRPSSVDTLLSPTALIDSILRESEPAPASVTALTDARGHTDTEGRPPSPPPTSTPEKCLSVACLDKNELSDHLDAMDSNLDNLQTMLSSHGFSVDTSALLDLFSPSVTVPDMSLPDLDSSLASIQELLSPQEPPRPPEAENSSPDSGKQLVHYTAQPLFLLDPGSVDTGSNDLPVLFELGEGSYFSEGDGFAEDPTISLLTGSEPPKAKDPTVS

Turning to `COc1ccc(C(=O)Nc2nc3ccccc3c(NCc3ccccc3)c2C#N)cc1`, the result in [1], in assay [2], in assay [4], in [5], in [6] and in [7] was inactive. For the same molecule, in assay [3], the AC50 is 26.5 µM (active).
Turning to `CC1(C)C(=O)NC(=O)N1CO`, the molecule was called inactive in [1], in [2], in [8], in [3], in assay [4] and in assay [9]. In addition, the outcome in [5], in [6] and in assay [7] was inactive.
In the case of `CCCC(=O)O`, the molecule was classed as inactive in assay [1], in assay [2], in assay [8], in assay [3], in assay [4] and in assay [5]. Also, the outcome in assay [6] and in [7] was inactive.
As to `CC(=O)OCC(COC(C)=O)OC(C)=O`, the call in assay [1], in assay [2], in assay [3], in assay [4], in [9] and in assay [5] was inactive. Besides, the molecule was classed as inactive in [7].
Take `CCCCCCCCCC[N+](C)(C)[O-]`: the molecule was classed as inactive in assay [1], in assay [2], in [8], in assay [3], in assay [4] and in [9]. Further, the result in [5] and in assay [7] was inactive.
As for `CCCCC(CC)CO` (stereo unspecified), the call in assay [1], in assay [2], in assay [8], in assay [3], in assay [4] and in assay [9] was inactive. In addition, the outcome in assay [5], in assay [6] and in assay [7] was inactive.
In the case of `O=[Si]=O`, the molecule was called inactive in assay [1], in [10], in [2], in [3], in assay [4] and in assay [5]. In addition, the molecule was called inactive in [7].
As to `CS(=O)(=O)c1ccc([C@@H](C[C@H]2CCC(=O)C2)C(=O)Nc2cnccn2)cc1Cl`, the molecule was classed as inactive in [1], in assay [2], in assay [8], in assay [3], in [4] and in assay [5]. Moreover, the outcome in [6] and in [7] was inactive.
In the case of `COC(=O)CCC(=O)OC`, the call in assay [1], in assay [10], in [2], in [3], in [4] and in assay [5] was inactive. The result in assay [6] and in assay [7] was inactive.
For the molecule `O=C1CCCCC1`, the molecule was classed as inactive in [1], in assay [2], in [8], in assay [3], in [4] and in assay [5]. In addition, the result in assay [6] and in [7] was inactive.
In the case of `OCC(CO)n1cnc(-c2ccc(F)cc2)c1-c1ccnc(Oc2ccccc2)n1`, the result in assay [1], in [2], in assay [3], in assay [4], in [9] and in assay [5] was inactive. In addition, the result in [6] and in assay [7] was inactive.
`CCCCCCCCCCCCCCOS(=O)(=O)O`: the molecule was called inactive in assay [1], in assay [2], in assay [3], in assay [4], in assay [5] and in assay [6]. In addition, in [7], the molecule was called inactive.
Turning to `CCOCCOCCO`, the molecule was called inactive in [1], in assay [2], in [8], in [3], in [4] and in assay [5]. Also, the result in [7] was inactive.
Take `O=Cc1ccccc1C=O`: the call in [1], in [2], in [4], in [9], in assay [5] and in assay [7] was inactive. The AC50 in assay [3] was 26.2 µM (active).
In the case of `CCCCCCCCCCCCCCCCO`, the call in assay [1], in assay [10], in assay [2], in assay [3], in assay [4] and in assay [5] was inactive. Moreover, the outcome in assay [6] and in [7] was inactive.
Turning to `CSc1ccc(Oc2ccc(S(N)(=O)=O)cc2CN(C)C)cc1C`, the result in [1], in assay [10], in assay [2], in [3], in [4] and in assay [5] was inactive. Besides, the result in [6] and in assay [7] was inactive.
On to `O=C(N[C@@H](c1ccccc1)[C@@H]1CCCCN1)c1cccc(C(F)(F)F)c1Cl`, for which the molecule was called inactive in [1], in assay [2], in [8] and in assay [6]. Further, the half-maximal activity concentration (AC50) was 16.6 µM (active) in assay [3]; 62.1 µM (active) in assay [4]; 52.4 µM (active) in assay [9]; 38 µM (active) in assay [5]; 33 µM (active) in assay [7].
With `Nc1nc(Cl)nc2c1ncn2[C@H]1C[C@H](O)[C@@H](CO)O1`, the molecule was classed as inactive in assay [1], in assay [10], in [2], in assay [4], in [9] and in assay [5]. Besides, the outcome in [6] and in assay [7] was inactive.
Turning to `O=C(Oc1ccccc1)c1cccc(C(=O)Oc2ccccc2)c1`, the call in [1], in assay [2], in [3], in assay [4], in assay [5] and in assay [6] was inactive. Besides, the call in assay [7] was inactive.
Regarding `Cc1cc(Cc2ccc(N)c(C)c2)ccc1N`, the call in [1], in assay [2], in [3], in [4], in assay [5] and in assay [6] was inactive. In addition, the molecule was classed as inactive in assay [7].
Consider `NC=O`, for which the call in assay [10], in [2], in assay [8], in assay [3], in assay [4] and in assay [9] was inactive. The result in [5] and in assay [7] was inactive.
In the case of `CCCCCCCC(=O)OC`, the outcome in [10], in assay [2], in assay [4], in assay [9], in assay [5] and in assay [6] was inactive. Also, in [7], the outcome was inactive. Moreover, the AC50 in assay [3] was 68.3 µM (active).
